Several values for one entry are separate records, joined by “and”; a condition that tells them apart may be missing. Equal entries are not always repeated. About 50,000 (12%) of roughly 420,000 compounds were called active. Not shown: some 26% with an inconclusive outcome. Calls follow the shape of the dose curve; as a rule, active = well fitted inhibition curve with a large enough effect; inconclusive = small, poorly fitted or top-dose-only effect; inactive = flat fitted curve, though single readings scatter. This excerpt belongs to a sample that is enriched for actives.
Assay: qHTS for Inhibitors of human tyrosyl-DNA phosphodiesterase 1 (TDP1): qHTS in cells in presence of CPT; also: nearly all actives have a fitted effect of over 55% in size
Details: chicken DT40 Tdp1-/-;hTDP1 cells + 20 nM CPT, ATP luminescence, 48 h; series mostly up to 46.2 µM; activity change, negative = growth inhibition: at the top concentration
Method in brief: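 Cell growth measured by CellTiter-Glo luminescence after a minimum 48 h, 37 C compound exposure with 20 nM CPT in Tdp1-knockout DT40 cells stably expressing hTDP1, seeded 400/well; qHTS titration format.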
% is scaled to controls: 0 for no effect and ±100 for the full control effect; potency is read from the fitted curve at half-maximal effect.

| Compound | activity change, negative = growth inhibition | Potency |
| --- | --- | --- |
| Cn1c(N)c(C(=O)COC(=O)c2ccc3ccccc3c2)c(=O)n(C)c1=O | -7.02% (inactive) | – |
| O=C(NCc1ccccc1)c1ccc(S(=O)(=O)Nc2cccc(C(F)(F)F)c2)cc1 | -21% (inactive) | – |
| O=C(NCCCO)C(=O)Nc1c2c(nn1-c1ccccc1)CSC2 | -5.46% (inactive) | – |
| N#CCCN(C(=S)Nc1ccc(Cl)c(Cl)c1)C1CCCCC1 | -10.7% (inactive) | – |
| CCOC(=O)N1CCN(C(=O)c2cn(C)c3ccc(S(=O)(=O)N(CC)CC)cc3c2=O)CC1 | -4.93% (inactive) | – |
| CCc1ccc(CNC(=O)C2CCN(c3nnc(C)c4c(C)n(-c5ccc(C)cc5)nc34)CC2)cc1 | – | 5.17 µM (active) and 16.4 µM (active) |
| COc1ccc(N(CC(=O)N2CCCCCC2)S(=O)(=O)c2ccccc2)cc1 | 0.579% (inactive) | – |
| CCOc1ccc(CNC(=O)C2CCCN(c3nnc(C)c4c(C)n(-c5ccccc5)nc34)C2)cc1 (stereo unspecified) | – | 13 µM (active) |
| O=C(CCC(=O)n1ncc2ccccc21)NCc1ccccc1Cl | -1.16% (inactive) | – |
| CCOc1ccc(CCNC(=O)c2cc3c(=O)n(C)c4ccccc4c3n2C)cc1 | – | 20.6 µM (active) |
| COc1ccc(NC(=O)c2ccco2)cc1NC(=O)c1ccc(C#N)cc1F | -2.04% (inactive) | – |
| COc1cc2ccccc2cc1C(=O)Nc1ccc(NC(=O)c2cccs2)cc1 | – | 20.6 µM (active) |
| CCOC(=O)C1CCCN(C(=O)c2cncc(Br)c2)C1 (stereo unspecified) | -10.2% (inactive) | – |
| COc1ccc(/C=N/S(=O)(=O)c2ccccc2)cc1OC | 4.71% (inactive) | – |
| C=CC[C@H](CC(=O)NCCO)C(=O)N[C@@H](COC(=O)[C@@H](CC=C)Cc1ccc(F)cc1)Cc1c[nH]c2ccccc12 | – | 29.1 µM (active) |
| Brc1ccccc1/C=N/Nc1nc2ccccc2o1 | -26.5% (inactive) | – |
| O=C(NNc1cc(Cl)cc(Cl)c1)c1c(F)cccc1Cl | -10.4% (inactive) | – |
| O=S(=O)(Nc1cccc(-c2ccc(N3CCOCC3)nn2)c1)c1ccc(Cl)c(Cl)c1 | -3.47% (inactive) | – |
| CCN(C(=O)Cn1cnc2sc(C)c(S(=O)(=O)N3CCN(c4ncccn4)CC3)c2c1=O)c1ccccc1F | -17.6% (inactive) | – |
| O=[N+]([O-])c1cccc(C=NN=Cc2ccccc2O)c1 | – | inactive |
| COCCNC(=O)COc1ccc(N(C)S(=O)(=O)c2ccc3ccccc3c2)cc1 | -15.1% (inactive) | – |
| Cc1ccc(Nc2c(-c3ccc(C)s3)nc3ccccn23)cc1 | – | 16.4 µM (active) and 20 µM (active) |
| COc1cccc(C(=O)NC2(C(F)(F)F)C(=O)Nc3c2c(=O)[nH]c(=O)n3-c2ccc(C)cc2)c1 (stereo unspecified) | – | 25.9 µM (active) |
| CSc1ccc(CCNC(=O)c2cnn(-c3ccccc3)c2-n2cccc2)cc1 | – | 18.4 µM (active) |
| COc1ccc(NC(=O)CSc2nncc(=O)n2N)cc1OC | 5.56% (inactive) | – |
| COc1ccc(-c2csc(NC(=O)CCCc3cccs3)n2)cc1 | -23.6% (inactive) | – |

| Compound | activity change, negative = growth inhibition | Potency |
| --- | --- | --- |
| Cc1cc(C)cc(NC(=O)Cn2c(=O)c3ccccc3n3nncc23)c1 | 9.23% (inactive) | – |
| Cc1ccc(C2CC(c3cccc(C)c3)n3nc(N)nc3N2)cc1 (stereo unspecified) | -24.1% (inactive) | – |
| O=C(COC(=O)c1ccccc1OCCOc1ccccc1)Nc1cccc(Br)c1 | -12% (inactive) | – |
| CCc1nc2ccccc2c(C(=O)OC2CCCCC2=O)c1C (stereo unspecified) | -18.5% (inactive) | – |
| CCc1cccc(NC(=O)COC(=O)c2cc(=O)c3ccccc3o2)c1 | 5.89% (inactive) | – |
| C[C@@H]1CN([C@@H](C)CO)C(=O)c2cc(NS(C)(=O)=O)ccc2O[C@@H](C)CCCCO[C@H]1CN(C)C(=O)Nc1ccc2c(c1)OCO2 | -18.7% (inactive) | – |
| COc1cccc(C(=O)OCC(=O)c2[nH]c(C)c(C(C)=O)c2C)c1 | -19.6% (inactive) | – |
| Cc1cc(NC(=O)CCS(=O)(=O)c2ccc(F)cc2)no1 | -0.0242% (inactive) | – |
| O=c1c2ccccc2nc2n1C(CSc1ccc(F)cc1)CN2 (stereo unspecified) | 3.24% (inactive) | – |
| O=C(NCc1ccccn1)c1c(O)c2c([nH]c1=O)CCCC2 | -28.7% (inactive) | – |
| Cc1cc(C)n2nc(SCC(N)=O)nc2n1 | 1.04% (inactive) | – |
| Cc1c(C(=O)NC(=S)NCc2cccnc2)oc2ccccc12 | -16.7% (inactive) | – |
| CCCN(CCC)CC(O)COc1ccccc1C(=O)Nc1ccccc1 (stereo unspecified) | -16.1% (inactive) | – |
| Cc1ccc(S(=O)(=O)NC2CCCCCC2)cc1 | -0.605% (inactive) | – |
| COc1ccc(-c2[nH]ncc2CN(C)Cc2c(C)n[nH]c2C)c(OC)c1 | 2.49% (inactive) | – |
| CCOC(=O)C1(Cc2ccccc2C)CCCN(S(C)(=O)=O)C1 (stereo unspecified) | -19% (inactive) | – |
| CSc1cccc(NC(=O)C2CCCN2S(=O)(=O)c2ccc3c(c2)CCC(=O)N3)c1 (stereo unspecified) | -21.6% (inactive) | – |
| Cc1nn(-c2ccccc2)c(C)c1NC(=O)COC(=O)c1cc(Cl)ccc1O | -1.94% (inactive) | – |
| Cc1cccc(-n2c(C)cc(/C=N/NC(N)=S)c2C)c1 | – | 10.3 µM (active) |
| CCn1c(/C=N/NC(=O)c2ccc(OC)cc2)nc2ccccc21 | – | 13 µM (active) |
| OC(c1ccccc1)c1nc(/C=C/c2ccc(C(F)(F)F)cc2)cs1 (stereo unspecified) | -21.7% (inactive) | – |
| COc1ccc(N2C(=O)C(O)C2c2ccc(C)cc2)cc1 (stereo unspecified) | -18.6% (inactive) | – |
| COC(=O)c1ccc(CSc2nc3ccccc3c(=O)n2-c2cccc(OC)c2)o1 | – | 20.6 µM (active) |
| O=C(N/N=C/c1ccsc1)c1cc(O)cc(O)c1 | 17.2% (inactive) | – |
| O=C1c2cccnc2C(=O)N1Cc1cccs1 | 12.8% (inactive) | – |

Source: PubChem BioAssay AID686979 (National Center for Advancing Translational Sciences (NCATS), 2013)
